In PubChem BioAssay:
Values joined by “and” are separate entries in the source; they are usually repeats but may differ in a detail not shown here. Equal values may be shown once. Active and inactive are the calls of the source.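 Rule for the calls, unless noted: active = inhibition at or above 50% relative to wild type and mutant plate controls; inactive = inhibition below 50%.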

Assays:
[1] = inhibitors of TNFa-induced NFkB p65 translocation, primary screen, imaging, HUVEC, MLSMR starter and 10KST1 sets (AID 438;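 active = inhibition above 20% together with a positive visual image hit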;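 note: compound added about 3h40 before a 20 min TNFalpha stimulation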;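 for inhibition: signal is the nuclear over cytoplasmic p65 intensity ratio per well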); conditions: HUVEC TNFa-induced p65 nuclear translocation; cell count: measured here: nuclei count (cytotoxicity indicator), at 2.08 µM; inhibition: at 2 µM, stronger effect = higher value, 0% TNFa-plus-vehicle, 100% no-TNFa wells
[2] = reduction of polyQ htt aggregates in cells – imaging, exon1htt(103Q)mCFP cells, high-content imaging, primary screen (AID 483;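 active = visual image review flags a hit and inhibition of aggregation exceeds 20%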;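 note: compound exposure lasted 3 days before fixation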;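 for nuclei count: percent of the per-plate median nuclei count of sample wells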); conditions: exon1htt(103Q)mCFP cell line, aggregate imaging, at 2 µM; inhibition of aggregation: stronger effect = higher value; nuclei count: measured here: cell count, toxicity
[3] = endothelial E-selectin expression blockers – imaging, HUVEC, immunofluorescence, MLSMR starter and 10KST1 sets, primary screen (AID 487;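 active = visually confirmed hit in the image check and inhibition above 20%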;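 for inhibition: signal is fraction of cell area covered by stained E-selectin grains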;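 for nuclei count: 100% = median nuclei count of all wells on the same plate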); conditions: HUVEC TNFalpha-induced E-selectin immunofluorescence imaging, at 2 µM; inhibition: stronger effect = higher value; nuclei count: measured here: cell number, toxicity
[4] = Primary imaging screen for DUSP6 inhibitors that restore phospho-Erk in transfected HeLa cells, chemical complementation (AID 609;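 active = compounds giving at least 50% inhibition in the cell-based MKP-3 phosphatase rescue imaging test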;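 for inhibition: phospho-Erk level distribution per well compared with pooled transfected vehicle control wells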); conditions: HeLa MKP-3 transfected, phospho-Erk imaging KS statistic, at 10 µM, cells stimulated with TPA for 15 min
[5] = molecular target: Dual specificity protein phosphatase 6 (Homo sapiens) (UniProt Q16828); test: as above; conditions: HeLa MKP-3 transfected, phospho-Erk imaging KS statistic; at 10 µM; stronger effect = higher value; cells stimulated with TPA for 15 min
[6] = molecular target: Voltage-gated potassium channel subunit beta-2 (Rattus norvegicus) (UniProt P62483); test: inhibitors of rat Kvbeta2 reductase activity – biochemical, NADPH fluorescence, primary screen (AID 622;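 active = fluorescence slope higher than the sample average by over 3 SD, cut at about -0.22 in these data, passing the limit was not always enough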;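 note: slope of raw intensity against log time taken from 70 to 1610 s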); conditions: recombinant KvBeta, 4-cyanobenzaldehyde reduction, at 10 µM, stronger effect = higher value
[7] = molecular target: Voltage-gated potassium channel subunit beta-2 (Rattus norvegicus) (UniProt P62483); test: enhancers of rat Kvbeta2 NADPH turnover – biochemical, NADPH fluorescence, primary screen (AID 623;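 active = NADPH fluorescence slope more negative than the mean of all samples by about 3 SD, 99.7% confidence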;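 note: fluorescence intensity change per second fitted from 20 to 320 s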); conditions: Recombinant KvBeta, NADPH fluorescence decrease slope, 10 min; at 10 µM; stronger effect = lower value
[8] = molecular target: Alpha-2C adrenergic receptor (Homo sapiens) (UniProt P18825); test: compounds altering alpha2C-coupled GIRK flux – cell-based, HEK293 alpha2C/GIRK1/2, thallium flux, primary screen (AID 624;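 active = fluorescence slope after compound addition differing from the mean of all screened samples at 99.7% confidence, in either direction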;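 note: slope of fluorescence ratio to pre-addition baseline per second over 15 to 24 s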); conditions: thallium flux BTC fluorescence, at 10 µM, actives lie on both sides
[9] = inhibitors of larval lipid processing in zebrafish, primary screen, whole organism, PED6 fluorescence, gall bladder and intestine (AID 686;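 active = a full or partial loss of lipid-probe fluorescence in the fish gall bladder, intestine or both, judged by eye; inactive = no fluorescence loss, or compound toxic to the fish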;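 note: larvae 5 to 7 days old with five fish per well; signal comes from phospholipase A2 cleavage of quenched PED6 carried via bile; overnight exposure to compound and PED6 before scoring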); conditions: Zebrafish larvae PED6 lipid processing, fluorescence scoring; screened at 20 µM (by protocol)
[10] = loss of swimming-algae plug formation – whole organism, Chlamydomonas reinhardtii, WT vs cilia-less mutant, absorbance, 96-well, primary screen (AID 463189); conditions: Chlamydomonas reinhardtii gravitaxis, OD600 absorbance, 2 days; at 10 µM; stronger effect = higher value;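 note: 0% = wild type cc124 cells in DMSO and 100% = ciliumless bld1 mutant cells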
[11] = blockers of RIG-like receptor reporter activation – cell-based, Sendai virus stimulus, luciferase, 10K MLSCN set, TLR/RLR signaling modifier project, primary screen (AID 602276;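 active = inhibition at or above 50% at 10 µM; inactive = inhibition below 50%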;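 note: firefly luciferase from ISG56 promoter only with Renilla not read in this screen; 0% = Sendai virus plus DMSO and 100% = medium plus DMSO without virus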); conditions: HEK293 RL24 IRF3 luciferase reporter, at 10 µM, stronger effect = higher value
[12] = TLR3 IRF3 reporter activation blockers – cell-based, poly I:C stimulus, luciferase, 10K MLSCN set, primary screen (AID 602277;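 active = inhibition of the reporter signal at or above 50%; inactive = inhibition below 50%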); conditions: HEK293-TLR3 RL24 IRF3 luciferase reporter, at 10 µM, stronger effect = higher value
[13] = molecular target: Muscarinic acetylcholine receptor M4 (Homo sapiens) (UniProt P08173); test: M4-linked GIRK flux change, two-sided – cell-based, HEK293 M4/GIRK, thallium flux, BTC-AM, M4 allosteric agonist project, primary screen (AID 625;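 active = fluorescence slope after compound addition differing from the mean of all tested samples at 99.7% confidence, mostly higher but some lower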;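 note: thallium influx through GIRK channels coupled to M4 in HEK293 cells with BTC-AM dye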); conditions: at 10 µM, actives lie on both sides
[14] = measured here: cell density z-score
[15] = measured here: nuclear c-Myc green intensity z-score
[16] = measured here: nuclear pErk red intensity z-score, stronger effect = higher value

Sequence of Alpha-2C adrenergic receptor (Homo sapiens) (P18825 whole entry, looked up): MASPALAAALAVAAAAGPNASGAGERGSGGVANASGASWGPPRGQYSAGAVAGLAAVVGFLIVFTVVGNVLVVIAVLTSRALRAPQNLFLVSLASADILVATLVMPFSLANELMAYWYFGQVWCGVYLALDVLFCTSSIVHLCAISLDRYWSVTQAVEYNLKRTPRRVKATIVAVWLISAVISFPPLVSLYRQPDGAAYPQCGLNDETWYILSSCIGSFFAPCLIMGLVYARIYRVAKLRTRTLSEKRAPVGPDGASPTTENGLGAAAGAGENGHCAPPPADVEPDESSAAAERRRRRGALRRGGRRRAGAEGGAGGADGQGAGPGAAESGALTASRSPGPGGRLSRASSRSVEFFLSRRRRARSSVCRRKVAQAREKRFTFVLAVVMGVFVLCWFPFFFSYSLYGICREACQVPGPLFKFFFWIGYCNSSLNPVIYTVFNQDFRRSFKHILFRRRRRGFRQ
Sequence of Dual specificity protein phosphatase 6 (Homo sapiens) (Q16828 whole entry, looked up): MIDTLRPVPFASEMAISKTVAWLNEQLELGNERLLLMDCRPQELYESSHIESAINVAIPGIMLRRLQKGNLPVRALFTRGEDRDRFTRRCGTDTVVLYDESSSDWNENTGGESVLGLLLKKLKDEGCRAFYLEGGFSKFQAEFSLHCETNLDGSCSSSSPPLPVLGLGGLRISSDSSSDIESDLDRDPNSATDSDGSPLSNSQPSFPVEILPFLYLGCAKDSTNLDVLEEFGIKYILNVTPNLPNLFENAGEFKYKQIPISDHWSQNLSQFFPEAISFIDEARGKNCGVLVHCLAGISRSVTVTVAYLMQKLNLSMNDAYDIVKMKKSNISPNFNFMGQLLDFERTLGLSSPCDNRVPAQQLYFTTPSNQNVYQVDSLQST
Sequence of Muscarinic acetylcholine receptor M4 (Homo sapiens) (P08173 whole entry, looked up): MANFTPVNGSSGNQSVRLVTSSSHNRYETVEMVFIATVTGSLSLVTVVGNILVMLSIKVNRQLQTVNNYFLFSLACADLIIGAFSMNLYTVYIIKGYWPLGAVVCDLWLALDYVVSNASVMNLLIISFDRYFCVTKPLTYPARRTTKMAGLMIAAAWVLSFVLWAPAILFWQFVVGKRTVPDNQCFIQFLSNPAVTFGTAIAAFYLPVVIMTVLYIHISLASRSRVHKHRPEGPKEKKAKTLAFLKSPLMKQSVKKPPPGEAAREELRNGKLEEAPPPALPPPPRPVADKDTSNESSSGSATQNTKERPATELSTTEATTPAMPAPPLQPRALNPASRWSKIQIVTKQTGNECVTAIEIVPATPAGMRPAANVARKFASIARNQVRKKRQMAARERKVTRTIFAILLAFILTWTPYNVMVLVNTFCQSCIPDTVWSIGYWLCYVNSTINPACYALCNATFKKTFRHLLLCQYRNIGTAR
Sequence of Voltage-gated potassium channel subunit beta-2 (Rattus norvegicus) (P62483 whole entry, looked up): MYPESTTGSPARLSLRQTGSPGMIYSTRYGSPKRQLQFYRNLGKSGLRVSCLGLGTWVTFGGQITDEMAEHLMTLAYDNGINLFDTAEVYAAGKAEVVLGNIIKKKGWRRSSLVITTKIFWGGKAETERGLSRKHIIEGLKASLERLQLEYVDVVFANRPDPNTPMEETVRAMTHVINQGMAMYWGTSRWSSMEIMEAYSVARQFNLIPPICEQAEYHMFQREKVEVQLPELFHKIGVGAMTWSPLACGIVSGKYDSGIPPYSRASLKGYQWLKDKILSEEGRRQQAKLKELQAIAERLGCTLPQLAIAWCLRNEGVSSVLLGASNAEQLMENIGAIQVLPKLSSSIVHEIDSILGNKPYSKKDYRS

SMILES	cell count [1]	inhibition [1]	inhibition of aggregation [2]	nuclei count [2]	inhibition [3]	nuclei count [3]	z-score [4, 14]	z-score [4, 15]	z-score [4, 16]	inhibition [5]	fluorescence slope [6]	NADPH fluorescence slope [7]	slope [8]	outcome [9]	inhibition [10]	inhibition [11]	inhibition [12]	fluorescence slope [13]
Cc1ccc2nc(C(F)(F)F)c(C#N)c(N)c2c1	451	-9.7% (inactive)	11% (inactive)	77.3%	-14.1% (inactive)	90.7%	-0.557	-0.479	-0.0348	1.75% (inactive)	-0.49 (inactive)	-2e-05 (inactive)	0.00524 (inactive)	inactive	-8.78% (inactive)	20% (inactive)	-10.8% (inactive)	–
Cc1ccc(S(=O)(=O)NCC(=O)OCN2C(=O)c3ccccc3C2=O)cc1	416	-4.7% (inactive)	-19.8% (inactive)	85.7%	-23.1% (inactive)	93.4%	-0.341	-0.796	0.197	7.93% (inactive)	-0.574 (inactive)	4e-05 (inactive)	0.00572 (inactive)	inactive	45.3% (inactive)	11.3% (inactive)	-3.4% (inactive)	–
Cc1ccc2[nH]c3c(N4CCOCC4)ncnc3c2c1	599	-3.9% (inactive)	18.9% (inactive)	82.9%	-12.3% (inactive)	152%	-1.33	0.984	0.577	-1.98% (inactive)	-0.16 (inactive)	-2.2e-05 (inactive)	–	inactive	-1.47% (inactive)	-15.5% (inactive)	-85.9% (inactive)	0.00605 (inactive)
CO[C@H]1C[C@@H]2CC[C@@H](C)[C@@](O)(O2)C(=O)C(=O)N2CCCC[C@H]2C(=O)O[C@H]([C@H](C)C[C@@H]2CC[C@@H](O)[C@H](OC)C2)CC(=O)[C@H](C)C=C(C)[C@@H](O)[C@@H](OC)C(=O)[C@H](C)C[C@H](C)C=CC=CC=C1C	629	-23.5% (inactive)	3.4% (inactive)	97%	-63% (inactive)	106%	0.947	0.453	0.871	19.2% (inactive)	-0.462 (inactive)	-3.4e-05 (inactive)	0.00536 (inactive)	inactive	44.3% (inactive)	21.8% (inactive)	43.8% (inactive)	–
C[C@H](CCC(=O)O)[C@H]1CC[C@H]2[C@@H]3C(=O)C[C@@H]4CC(=O)CC[C@]4(C)[C@H]3CC(=O)[C@]12C	606	-9.6% (inactive)	5.8% (inactive)	102%	-37.7% (inactive)	138%	-0.246	-0.125	-0.32	3.45% (inactive)	-0.45 (inactive)	5.4e-06 (inactive)	0.00499 (inactive)	inactive	9.63% (inactive)	14.6% (inactive)	33.2% (inactive)	–
Fc1ccc(C2C3=C(Nc4ncnn42)c2ccccc2OC3c2ccncc2)cc1 (stereo not given)	363	1.7% (inactive)	2.1% (inactive)	113%	-83.1% (inactive)	136%	0.971	-0.105	1.45	21.4% (inactive)	-0.41 (inactive)	-0.000137 (inactive)	0.00729 (inactive)	inactive	-7.08% (inactive)	17.4% (inactive)	19.3% (inactive)	–
CCN1CCc2c(C#N)c(N3CCCCC3)nc(NCc3ccccc3)c2C1	466	-4.8% (inactive)	16.8% (inactive)	89.7%	-51.6% (inactive)	112%	1.27	-1.37	-1.11	16.5% (inactive)	-0.472 (inactive)	-3.9e-05 (inactive)	–	inactive	23.7% (inactive)	14.7% (inactive)	31.2% (inactive)	0.00484 (inactive)
CC[N+](C)(C)c1cccc(O)c1	610	-6.9% (inactive)	10.2% (inactive)	102%	-108% (inactive)	130%	-0.368	-0.0907	-0.21	3.45% (inactive)	-0.492 (inactive)	-5.2e-05 (inactive)	0.00476 (inactive)	inactive	6.97% (inactive) and -3.25% (inactive)	16.5% (inactive)	38.2% (inactive)	–
N=c1ncn(CC(O)CN2CCOCC2)c2nc(N3CCOCC3)[nH]c12 (stereo not given)	536	-23.6% (inactive)	20.3% (inactive)	88.8%	-90.1% (inactive)	124%	0.636	-1.17	0.315	17.3% (inactive)	-0.517 (inactive)	-2.5e-05 (inactive)	0.00808 (inactive)	inactive	17.5% (inactive)	-19.8% (inactive)	-9.49% (inactive)	–
CCc1ccccc1NC(=O)CSC1=C(C#N)C(c2ccc(O)c(OC)c2)C2=C(CCCC2=O)N1 (stereo not given)	554	-8.4% (inactive)	-29.5% (inactive)	109%	-146% (inactive)	137%	-0.0849	-0.0258	0.52	13.2% (inactive)	-0.422 (inactive)	-3.5e-05 (inactive)	0.00571 (inactive)	inactive	22.1% (inactive)	18.6% (inactive)	20% (inactive)	–
Cc1cc(-c2ccc(F)cc2)nc2cc(C(N)=O)nn12	567	-4% (inactive)	8.1% (inactive)	99.3%	14.3% (inactive)	117%	-0.951	0.396	-0.666	5.57% (inactive)	-0.377 (inactive)	-0.000109 (inactive)	0.00367 (inactive)	inactive	13.5% (inactive)	-10.5% (inactive)	-21.7% (inactive)	–
CCOC(=O)c1ccc(-n2c(=O)[nH]c3ccccc3c2=O)cc1	443	-3.4% (inactive)	7.1% (inactive)	80%	-140% (inactive)	136%	-0.719	-0.246	0.316	11.4% (inactive)	-0.415 (inactive)	-5.7e-05 (inactive)	0.00476 (inactive)	inactive	9.26% (inactive)	-16.9% (inactive)	-29.3% (inactive)	–
Nc1nc(Cl)nc2c1ncn2[C@@H]1O[C@H](CO)[C@@H](O)[C@H]1O	493	-14.6% (inactive)	16.9% (inactive)	88.7%	-20.3% (inactive)	117%	0.919	0.297	-0.425	7.39% (inactive)	-0.439 (inactive)	2.4e-05 (inactive)	0.00614 (inactive)	inactive	13% (inactive)	16.8% (inactive)	39% (inactive)	–
CCOc1c(C)cc2[nH]c(CCC(=O)O)nc2c1C	445	0.7% (inactive)	8.3% (inactive)	97.7%	-40.3% (inactive)	116%	1.23	-1.62	-1.73	7.42% (inactive)	-0.491 (inactive)	-3.6e-05 (inactive)	–	inactive	21.6% (inactive)	8.15% (inactive)	8.77% (inactive)	0.00428 (inactive)
COC(=O)C1=C(N)Oc2cc(C)[nH]c(=O)c2C1c1ccncc1 (stereo not given)	415	-3.5% (inactive)	5.1% (inactive)	99.8%	-70.4% (inactive)	132%	1.07	-0.647	-1.1	11.4% (inactive)	-0.45 (inactive)	-0.000119 (inactive)	0.00625 (inactive)	inactive	35.9% (inactive)	22.8% (inactive)	38.8% (inactive)	–
C[C@@H]1C[C@H]2[C@@H]3CCC4=CC(=O)C=C[C@]4(C)[C@@]3(F)[C@@H](O)C[C@]2(C)[C@@]1(O)C(=O)COP(=O)(O)O	525	-10.3% (inactive)	-19.8% (inactive)	49.4%	-15.3% (inactive)	98.8%	0.835	0.378	-0.291	25.1% (inactive)	-0.516 (inactive)	-5.2e-05 (inactive)	0.00437 (inactive)	inactive	31.6% (inactive)	-1.94% (inactive)	31.9% (inactive)	–
C[C@]12CC[C@@H]3c4ccc(OS(=O)(=O)O)cc4CC[C@H]3[C@@H]1CCC2=O	725	-2.6% (inactive)	1.7% (inactive)	98.9%	-120% (inactive)	121%	1.77	-0.742	-1.13	1.48% (inactive)	-0.507 (inactive)	-4.6e-05 (inactive)	0.00404 (inactive)	inactive	2.37% (inactive)	11.2% (inactive)	25.7% (inactive)	–
CC1(C)O[C@@H]2C[C@H]3[C@@H]4C[C@H](F)C5=CC(=O)CC[C@]5(C)[C@H]4[C@@H](O)C[C@]3(C)[C@]2(C(=O)CO)O1	547	-0.5% (inactive)	-27.2% (inactive)	54.1%	1.2% (inactive)	102%	-0.857	-0.0426	0.461	-2.46% (inactive)	-0.476 (inactive)	-9e-05 (inactive)	0.00483 (inactive)	inactive	6.62% (inactive)	-7.22% (inactive)	22% (inactive)	–
NS(=O)(=O)c1cc2c(cc1Cl)NC(C(Cl)Cl)NS2(=O)=O (stereo not given)	646	-8.4% (inactive)	4.9% (inactive)	109%	-57% (inactive)	134%	-1.31	-0.533	1.7	-4.44% (inactive)	-0.512 (inactive)	-2e-05 (inactive)	0.00475 (inactive)	inactive	3.47% (inactive)	13.9% (inactive)	35.5% (inactive)	–
CCOc1ccc(CSC(CC(=O)O)C(=O)O)cc1 (stereo not given)	670	-12.9% (inactive)	18.1% (inactive)	98.8%	-17.6% (inactive)	137%	-0.325	-0.101	1.94	-6.86% (inactive)	-0.356 (inactive)	-2.7e-05 (inactive)	0.00455 (inactive)	inactive	2.66% (inactive)	13.1% (inactive)	29.3% (inactive)	–
